Laboratory results reported in article PMC5540273 (PLoS ONE, 2017).

Columns and labels:
Conditions in all cases: concentration: 1 μM, replicates: in singlicate; n = 1
DLK = system: T1, DLK
T1 construct: gene MAP3K12

DMPK2 = system: T2, DMPK2
T2 construct: gene CDC42BPG

DMPK = system: DMPK
DRAK1 = system: T3, DRAK1
T3 construct: gene STK17A

DRAK2 = system: T4, DRAK2
T4 construct: gene STK17B

DYRK1A = system: DYRK1A
DYRK1B = system: DYRK1B
DYRK2 = system: DYRK2
EGFR = system: EGFR
EIF2AK1 = system: EIF2AK1
EPHA1 = system: EPHA1
EPHA2 = system: EPHA2
EPHA3 = system: EPHA3
EPHA4 = system: EPHA4
EPHA5 = system: EPHA5
EPHA6 = system: EPHA6
EPHA7 = system: EPHA7
EPHA8 = system: EPHA8
EPHB1 = system: EPHB1
EPHB2 = system: EPHB2
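Further: KINOMEscan kinase panel screen.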

| SMILES | %Inh (DLK) | %Inh (DMPK2) | %Inh (DMPK) | %Inh (DRAK1) | %Inh (DRAK2) | %Inh (DYRK1A) | %Inh (DYRK1B) | %Inh (DYRK2) | %Inh (EGFR) | %Inh (EIF2AK1) | %Inh (EPHA1) | %Inh (EPHA2) | %Inh (EPHA3) | %Inh (EPHA4) | %Inh (EPHA5) | %Inh (EPHA6) | %Inh (EPHA7) | %Inh (EPHA8) | %Inh (EPHB1) | %Inh (EPHB2) |
| --- | --- | --- | --- | --- | --- | --- | --- | --- | --- | --- | --- | --- | --- | --- | --- | --- | --- | --- | --- | --- |
| O=C(Nc1ccc2c(c1)OCO2)NC1CCN(c2ccnc(NCc3ccc(F)cc3)n2)CC1 [GSK1379859] | 22% | 16% | 0% | 6% | 0% | 7% | 14% | 5% | 44% | 10% | 8% | 0% | 0% | 13% | 0% | 8% | 1% | 0% | 0% | 37% |
| CCC(=O)c1c(-c2ccccc2)c2cc(Cl)ccc2c(=O)n1Cc1cc(S(C)(=O)=O)n(CC(F)F)n1 | 0% | 0% | 0% | 0% | 0% | 0% | 13% | 17% | 1% | 0% | 2% | 0% | 7% | 2% | 0% | 2% | 0% | 0% | 0% | 0% |
| Nc1nc(-c2ccccc2F)c(-c2ccnc3ccccc23)s1 [GW560459] | 36% | 3% | 0% | 0% | 3% | 9% | 4% | 0% | 36% | 0% | 0% | 0% | 0% | 0% | 0% | 0% | 0% | 0% | 34% | 0% |
| CCCNC(=O)Nc1ccc(Oc2ncnc3ccn(C)c23)cc1 | 0% | 0% | 0% | 0% | 12% | 16% | 68% | 24% | 15% | 0% | 0% | 0% | 0% | 3% | 12% | 8% | 0% | 0% | 1% | 20% |
| CCc1nc(-c2cccc(C)c2)c(-c2ccncc2)s1 | 0% | 79% | 0% | 0% | 0% | 0% | 0% | 0% | 0% | 9% | 0% | 17% | 4% | 6% | 2% | 0% | 0% | 0% | 8% | 2% |
| Cc1nc(N(C)[C@H]2CN(C(=O)CC#N)CC[C@H]2C)c2cc[nH]c2n1 | 0% | 5% | 0% | 0% | 0% | 0% | 0% | 7% | 0% | 0% | 0% | 0% | 28% | 20% | 2% | 0% | 10% | 12% | 8% | 0% |
| O=C(NCc1cccs1)c1cc(C(=O)c2c(Cl)cccc2Cl)c[nH]1 [GW823670] | 0% | 4% | 6% | 4% | 0% | 0% | 16% | 0% | 0% | 0% | 0% | 0% | 1% | 4% | 0% | 0% | 0% | 4% | 4% | 0% |
| Nc1ncnc2c1ncn2-c1ccc(Cl)cc1 [AH2635] | 27% | 12% | 0% | 17% | 0% | 0% | 0% | 2% | 15% | 0% | 0% | 12% | 0% | 0% | 0% | 0% | 0% | 3% | 9% | 0% |
| O=c1cc(N2CCOCC2)nc2n(Cc3ccc(F)c(Cl)c3)ccn12 [GSK2297099] | 6% | 0% | 0% | 0% | 0% | 12% | 39% | 0% | 18% | 0% | 12% | 0% | 18% | 3% | 0% | 0% | 6% | 6% | 7% | 0% |
| CCC(=O)c1c(-c2ccccc2)c2cc(Cl)ccc2c(=O)n1Cc1cc(C(=O)NC2CC2)n(C)n1 | 49% | 0% | 0% | 0% | 3% | 0% | 48% | 2% | 0% | 0% | 4% | 3% | 8% | 26% | 0% | 38% | 11% | 4% | 7% | 4% |
| COc1cccc(-n2cnc3c(N)ncnc32)c1 [SKF-97416] | 17% | 7% | 11% | 37% | 0% | 12% | 2% | 39% | 18% | 35% | 9% | 0% | 4% | 4% | 3% | 0% | 0% | 0% | 0% | 19% |
| O=C(Nc1n[nH]c2nc(-c3ccccc3)c(Cl)cc12)C1CC1 [SB-734909] | 22% | 11% | 0% | 0% | 0% | 10% | 3% | 8% | 14% | 18% | 19% | 24% | 17% | 8% | 0% | 13% | 17% | 21% | 0% | 0% |
| COC(=O)c1c(-c2ccccc2)c2cc(Br)ccc2c(=O)n1Cc1ccc(NC(=O)CCC(=O)O)cc1 | 0% | 0% | 0% | 0% | 0% | 9% | 48% | 8% | 0% | 12% | 24% | 0% | 4% | 12% | 7% | 31% | 5% | 12% | 5% | 7% |
| COc1cc2ncn(-c3cc(OCCCc4ccccc4)c(C(N)=O)s3)c2cc1OC [GSK205189] | 0% | 0% | 0% | 0% | 0% | 7% | 0% | 0% | 15% | 1% | 0% | 0% | 0% | 3% | 1% | 5% | 5% | 17% | 4% | 0% |
| Cc1cc(Nc2nc(-c3cccc(C)n3)nc3ccccc23)ccn1 [GW872411] | 0% | 2% | 0% | 0% | 0% | 0% | 2% | 0% | 0% | 0% | 0% | 0% | 18% | 0% | 0% | 0% | 0% | 0% | 0% | 0% |
| COc1cc2ncn(-c3cc(OCc4ccncc4)c(C(N)=O)s3)c2cc1OC [GSK336313] | 0% | 12% | 0% | 0% | 0% | 13% | 19% | 23% | 24% | 0% | 21% | 0% | 12% | 0% | 0% | 0% | 4% | 0% | 7% | 0% |
| CCS(=O)(=O)c1ccc(OC)c(Nc2ncc(-c3ccc(F)cc3)o2)c1.Cl [GW591947] | 25% | 13% | 6% | 10% | 0% | 12% | 0% | 17% | 4% | 5% | 0% | 0% | 0% | 0% | 0% | 0% | 0% | 1% | 11% | 64% |
| Nc1nc(N)c2nc(-c3ccccc3)[nH]c2n1 [SKF-12778] | 1% | 0% | 25% | 8% | 0% | 34% | 13% | 44% | 14% | 21% | 12% | 20% | 3% | 17% | 3% | 8% | 3% | 4% | 18% | 10% |
| Cc1ccccc1COc1cc(-n2cnc3cc(Cl)ccc32)sc1C(N)=O [GW813349] | 0% | 2% | 0% | 0% | 1% | 15% | 34% | 19% | 2% | 6% | 9% | 6% | 0% | 0% | 0% | 0% | 0% | 0% | 14% | 19% |
| CCC(=O)c1c(-c2ccccc2)c2cc(Cl)ccc2c(=O)n1Cc1cc(S(C)(=O)=O)n(CCC(C)(C)O)n1 | 0% | 17% | 11% | 14% | 2% | 27% | 11% | 62% | 31% | 19% | 0% | 22% | 4% | 17% | 11% | 34% | 10% | 12% | 6% | 18% |
| COc1ccc(-n2cnc3c(N)ncnc32)cc1 [SKF-97236] | 0% | 0% | 6% | 43% | 0% | 1% | 0% | 0% | 0% | 31% | 0% | 13% | 0% | 0% | 4% | 0% | 1% | 10% | 19% | 0% |
